Entries with a potency or affinity are not part of this list.
What follows are compounds tested on Staphylococcus aureus. Settings: Concentration 32 ug.mL-1;; ASSAY_TEST Inhibition of Bacterial Growth; detection method Absorption (OD600); MEDIA CAMHB; plate type 384well; NBS; CORNING #3640; time 18 hr.

| SMILES | Inhibition |
| --- | --- |
| Cc1ccc(Sc2ccc3nn(CC(=O)Nc4cccc(Cl)c4)c(=O)n3n2)cc1 | -1.85% |
| COc1cccc(Oc2nccn3c(=O)n(CC(=O)Nc4cc(C)c(Cl)cc4OC)nc23)c1 | -12.26% |
| Cc1ccc(-c2cc3c4nn(CC(=O)Nc5ccccc5C)c(=O)n4ccn3n2)cc1C | 5.58% |
| CC(C)c1nnc2c(=O)n(CC(=O)Nc3ccc(Cl)c(Cl)c3)c3ccccc3n12 | 8.95% |
| CCOC(=O)c1ccccc1NC(=O)Cn1nc2c3cc(-c4ccc(Cl)cc4)nn3ccn2c1=O | 7.33% |
| CCN(C(=O)Cn1nc2nc(Nc3ccc(F)cc3)ccn2c1=O)c1ccccc1 | 12.68% |
| Cc1ccc(Oc2nccn3c(=O)n(CC(=O)Nc4ccc(Br)cc4F)nc23)cc1 | 5.87% |
| CCc1ccc(N(Cc2ccccc2Cl)S(=O)(=O)c2cccn3c(C)nnc23)cc1 | 18.06% |
| COc1cc(NC(=O)CSc2nnc3c(=O)n(-c4ccccc4)ccn23)cc(OC)c1 | 14.02% |
| CC(C)Cn1c(=O)c2sccc2n2c(=O)n(Cc3ccccc3Cl)nc12 | 2.13% |
| COc1ccc(C)cc1NC(=O)Cn1nc2cc(C)nc(Nc3ccc(F)cc3)n2c1=O | -14.69% |
| CCOC(=O)N1CCN(C(=O)CCc2nnc3c4cc(-c5ccc(F)cc5)nn4ccn23)CC1 | 10.85% |
| COc1ccc(CNC(=O)Cn2nc3c(N4CCN(c5ccccc5C)CC4)nccn3c2=O)cc1 | 6.39% |
| O=C(Cn1nc2c(SC3CCCCC3)nccn2c1=O)Nc1ccccc1Br | -0.6% |
| Cc1ccc(C)c(Cn2nc3c(=O)n(-c4cccc(Cl)c4C)ccn3c2=O)c1 | -0.35% |
| CCc1ccccc1NC(=O)Cn1nc2c(SCc3ccc(Cl)cc3)nccn2c1=O | 9.03% |
| COc1cccc(-c2nc(CSc3nc4ccccc4n4c(C)nnc34)c(C)o2)c1OC | 2.75% |
| Cc1cc2nn(CC(=O)Nc3ccc(F)cc3Cl)c(=O)n2c(Nc2ccc(F)cc2)n1 | 4.61% |
| O=C(CCc1nnc2c(N3CCCCC3)nc3ccccc3n12)NCc1ccc2c(c1)OCO2 | 17.67% |
| Cc1ccc(C)c(NC(=O)Cn2nc3ccc(-c4ccccc4)nn3c2=O)c1 | -0.8% |
| CCCCOc1ccc(-c2cc3c4nnc(SCC(=O)N(C)c5ccc(F)cc5)n4ccn3n2)cc1 | -20.91% |
| Cc1cc(C)c(NC(=O)Cn2nc3c(SCc4ccc(Cl)cc4)nccn3c2=O)c(C)c1 | 3.14% |
| Cc1ccccc1Oc1nccn2c(=O)n(CC(=O)Nc3ccc(C#N)cc3)nc12 | 8.67% |
| CCc1ccc(N(Cc2ccccc2F)S(=O)(=O)c2cccn3c(C)nnc23)cc1 | 15.67% |
| O=c1c2nn(Cc3cccc([N+](=O)[O-])c3)c(=O)n2ccn1-c1ccccc1 | -0.55% |

What follows are compounds tested on Escherichia coli. Settings: Concentration 32 ug.mL-1;; ASSAY_TEST Inhibition of Bacterial Growth; detection method Absorption (OD600); MEDIA CAMHB; plate type 384well; NBS; CORNING #3640; time 18 hr.

| SMILES | Inhibition |
| --- | --- |
| Cc1ccc(-n2ccn3c(=O)n(Cc4c(F)cccc4Cl)nc3c2=O)cc1C | -0.86% |
| Cc1ccc(NC(=O)Cn2nc3c(Sc4ccccc4)nccn3c2=O)c(C)c1 | -4.74% |
| Cc1cccc(NC(=O)Cn2nc3c(SCc4ccccc4)nccn3c2=O)c1C | -6.74% |
| O=C(Cn1nc2c3c4c(sc3ncn2c1=O)CCCC4)N1CCc2ccccc2C1 | 2.08% |
| O=C(Cn1nc2c(N3CCOCC3)nccn2c1=O)Nc1ccc2c(c1)OCO2 | 0.24% |
| O=C(CSc1nc2ccccc2n2cnnc12)NCc1ccccc1Cl | -4.49% |
| COc1ccc(CN(c2cc(C)cc(C)c2)S(=O)(=O)c2cccn3c(C)nnc23)cc1 | -2.42% |
| Cc1ccc(Oc2nccn3c(=O)n(CC(=O)N4CCN(c5ccccc5F)CC4)nc23)cc1 | -0.59% |
| Cc1cccc(C)c1NC(=O)CSc1nnc2c3cc(-c4ccc(F)cc4)nn3ccn12 | -12.65% |
| CCCCc1ccc(NC(=O)Cn2nc3ccc(C(=O)Nc4ccc(OC)cc4)cn3c2=O)cc1 | -4.6% |
| CC(C)Sc1ccc2nn(CC(=O)Nc3ccc(Br)cc3F)c(=O)n2n1 | 3.45% |
| COc1ccccc1Cn1c(=O)c2sccc2n2c(=O)n(CC(=O)c3ccc(C)cc3C)nc12 | -4.83% |
| C=Cc1ccc(CN(c2ccc(Cl)cc2)S(=O)(=O)c2cccn3c(C)nnc23)cc1 | -3.28% |
| Cc1ccc(-c2ccc3nn(Cc4c(F)cccc4Cl)c(=O)n3n2)cc1 | -0.36% |
| CSc1cccc(NC(=O)Cn2nc3ccc(-c4ccccc4)nn3c2=O)c1 | -15.49% |
| Cc1ccc(Sc2ccc3nn(CC(=O)Nc4cccc(Cl)c4)c(=O)n3n2)cc1 | -11.91% |
| COc1cccc(Oc2nccn3c(=O)n(CC(=O)Nc4cc(C)c(Cl)cc4OC)nc23)c1 | -0.57% |
| Cc1ccc(-c2cc3c4nn(CC(=O)Nc5ccccc5C)c(=O)n4ccn3n2)cc1C | 2.13% |
| CC(C)c1nnc2c(=O)n(CC(=O)Nc3ccc(Cl)c(Cl)c3)c3ccccc3n12 | 5.48% |
| CCOC(=O)c1ccccc1NC(=O)Cn1nc2c3cc(-c4ccc(Cl)cc4)nn3ccn2c1=O | 2.34% |

| SMILES | Inhibition |
| --- | --- |
| CCN(C(=O)Cn1nc2nc(Nc3ccc(F)cc3)ccn2c1=O)c1ccccc1 | -3.17% |
| Cc1ccc(Oc2nccn3c(=O)n(CC(=O)Nc4ccc(Br)cc4F)nc23)cc1 | -0.38% |
| CCc1ccc(N(Cc2ccccc2Cl)S(=O)(=O)c2cccn3c(C)nnc23)cc1 | 0.45% |
| COc1cc(NC(=O)CSc2nnc3c(=O)n(-c4ccccc4)ccn23)cc(OC)c1 | 0.85% |
| CC(C)Cn1c(=O)c2sccc2n2c(=O)n(Cc3ccccc3Cl)nc12 | -6.09% |
| COc1ccc(C)cc1NC(=O)Cn1nc2cc(C)nc(Nc3ccc(F)cc3)n2c1=O | 2.14% |
| CCOC(=O)N1CCN(C(=O)CCc2nnc3c4cc(-c5ccc(F)cc5)nn4ccn23)CC1 | 2.2% |
| COc1ccc(CNC(=O)Cn2nc3c(N4CCN(c5ccccc5C)CC4)nccn3c2=O)cc1 | -3.43% |
| O=C(Cn1nc2c(SC3CCCCC3)nccn2c1=O)Nc1ccccc1Br | -5.42% |
| Cc1ccc(C)c(Cn2nc3c(=O)n(-c4cccc(Cl)c4C)ccn3c2=O)c1 | -10.27% |
| CCc1ccccc1NC(=O)Cn1nc2c(SCc3ccc(Cl)cc3)nccn2c1=O | -5.25% |
| COc1cccc(-c2nc(CSc3nc4ccccc4n4c(C)nnc34)c(C)o2)c1OC | -2.95% |
| Cc1cc2nn(CC(=O)Nc3ccc(F)cc3Cl)c(=O)n2c(Nc2ccc(F)cc2)n1 | -0.12% |
| O=C(CCc1nnc2c(N3CCCCC3)nc3ccccc3n12)NCc1ccc2c(c1)OCO2 | 2.95% |
| Cc1ccc(C)c(NC(=O)Cn2nc3ccc(-c4ccccc4)nn3c2=O)c1 | -9.05% |
| CCCCOc1ccc(-c2cc3c4nnc(SCC(=O)N(C)c5ccc(F)cc5)n4ccn3n2)cc1 | -5.6% |
| Cc1cc(C)c(NC(=O)Cn2nc3c(SCc4ccc(Cl)cc4)nccn3c2=O)c(C)c1 | 0.78% |
| Cc1ccccc1Oc1nccn2c(=O)n(CC(=O)Nc3ccc(C#N)cc3)nc12 | -0.39% |
| CCc1ccc(N(Cc2ccccc2F)S(=O)(=O)c2cccn3c(C)nnc23)cc1 | -1.05% |
| O=c1c2nn(Cc3cccc([N+](=O)[O-])c3)c(=O)n2ccn1-c1ccccc1 | -2.06% |
